Some structures have more than one record in an assay (separate samples or runs), and their calls can disagree. The source made the active and inactive calls. Rule for the calls: active = hit-call score of the fitted dose curve at least 0.9, where 1 is the maximum; inactive = score below 0.9.
Assay: ATG_Sox_CIS: Attagene CIS-FACTORIAL HepG2 Assay for human SRY-box transcription factor (SOX) (AID 2282960)
Settings: HepG2 Attagene cis-factorial SOX reporter, mRNA; actives raise or lower the signal
In short: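 HepG2 cells transiently transfected with cis-element-driven multiple reporter transcription units, dosed 24 h; reporter mRNA measured by RT-PCR, FAM labelling, HpaI digestion and capillary electrophoresis. Bidirectional fit versus DMSO baseline.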

| SMILES | outcome | AC50 |
| --- | --- | --- |
| Sc1ccccc1 | inactive |  |
| O=C(O)C(F)(F)C(F)(F)C(F)(F)C(F)(F)C(F)(F)C(F)(F)C(F)(F)C(F)(F)F | inactive |  |
| CCC(=O)O[C@H]1CC[C@H]2[C@@H]3CCC4=CC(=O)CC[C@]4(C)[C@H]3CC[C@]12C | inactive | 152 µM (active) |
| CC#Cc1cc(C)nc(Nc2ccccc2)n1 | inactive |  |
| CN(C)CCO | inactive |  |
| ClC1=C(Cl)[C@]2(Cl)[C@@H]3[C@@H]4C[C@@H]([C@H]5O[C@@H]45)[C@@H]3[C@@]1(Cl)C2(Cl)Cl | inactive |  |
| ClC(Cl)=C(c1ccc(Cl)cc1)c1ccc(Cl)cc1 | inactive | 66.7 µM (active) |
| CC(C)(c1ccccc1)c1ccc(O)cc1 | inactive | 50.8 µM (active) |
| CCOCCOC(C)=O | inactive |  |
| Oc1ccc(Cl)cc1Cl | inactive |  |
| Clc1ccc(Cl)cc1 | inactive |  |
| O=C(O)C(F)(F)C(F)(F)C(F)(F)C(F)(F)C(F)(F)C(F)(F)C(F)(F)C(F)(F)C(F)(F)F | inactive | 33.4 µM (active) |
| O=C(N[C@H]1CN2CCC1CC2)c1cc2ccoc2cn1 | inactive |  |
| Cc1cccc([N+](=O)[O-])c1 | inactive |  |
| Cc1ccc(O)c(C)c1 | inactive |  |
| Cc1cccc(C)c1N | inactive |  |
| c1cc2ccc3cccc4ccc(c1)c2c34 | inactive |  |
| C1CC2OC2CC1C1CO1 (stereo not given) | inactive |  |
| Cc1cc2c3c(c1)C(c1ccccc1)=N[C@@H](NC(=O)c1ccncc1)C(=O)N3CC2 | inactive |  |
| NS(=O)(=O)C(F)(F)C(F)(F)C(F)(F)C(F)(F)C(F)(F)C(F)(F)C(F)(F)C(F)(F)F | inactive | 83.8 µM (active) |

— PubChem BioAssay (EPA / NIEHS)
